Counter-ions that a name gives are not always drawn. The whole screen tested about 5,800 compounds, of which about 620 (11%) showed activity. The list comes from a sample in which actives are over-represented; it also holds similar structures and randomly drawn compounds. A number with no mark means an inactive call.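 Rule for the calls: active = score above a cut-off or among the top three wells of a plate; in these data no inactive exceeds 0.85.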
Test system: primary human hepatic stellate cells (donor 1)
Assay: scaled lipid accumulation score (0 = DMSO-like, 1 = nortriptyline-like); higher = stronger HSC inactivation (lipid re-accumulation), active = hit call of the paper
Settings: 48 h
[1] = library stock concentration: 10 mM
[2] = library stock concentration: 3.33 mM
[3] = library stock concentration: 1 mM
[4] = library stock concentration: 80 uM
[5] = library stock concentration: 400 uM
[6] = library stock concentration: 2 mM

CCCCC1(C2CCCC2)Cc2cc(OCC(=O)O)c(Cl)c(Cl)c2C1=O (stereo in doubt) [R(+)-Butylindazone]
scaled lipid accumulation score [1]: 0.139

CN(CC(=O)N(Cc1ccc(C2CCCCC2)cc1)c1ccc(C(=O)O)cc1)S(=O)(=O)c1c(F)c(F)c(F)c(F)c1F
scaled lipid accumulation score [2]: ≤ -0.009 | scaled lipid accumulation score [1]: 0.483

CCCCC[C@H](O)/C=C/[C@@H]1[C@@H](C/C=C\CCCC(=O)N(C)C)[C@@H](O)C[C@H]1O [Prostaglandin F2.alpha. dimethyl amide]
scaled lipid accumulation score [3]: ≤ 0

CC(C)N(CCC(=O)c1ccc2ccccc2c1)Cc1ccccc1
scaled lipid accumulation score [2]: 0.613 | scaled lipid accumulation score [1]: 0.619

CC(C)NCC(O)c1ccc2ccccc2c1 (stereo not drawn) [Pronetalol hydrochloride]
scaled lipid accumulation score [1]: 0.107

CC(C)NCC(O)c1ccc2ccccc2c1 (stereo not drawn) [Pronethalol hydrochloride]
scaled lipid accumulation score: 0.369 | scaled lipid accumulation score [1]: 0.221

CC(COc1ccccc1)N(CCCl)Cc1ccccc1 (stereo not drawn) [Phenoxybenzamine HCl]
scaled lipid accumulation score [2]: ≤ 0 | scaled lipid accumulation score (library stock concentration: 6.6 mM): 0.025 | scaled lipid accumulation score [1]: ≤ 0

CC(C)N(CCC(=O)c1ccc2ccccc2c1)Cc1ccccc1.Cl [listing 1 of 2 here]
scaled lipid accumulation score [1]: 0.966 (active)

C=CC(=O)c1ccc2ccccc2c1
scaled lipid accumulation score [1]: 0.015

CC(COc1ccccc1)N(CCCl)Cc1ccccc1 (stereo not drawn) [Phenoxybenzamine hydrochloride]
scaled lipid accumulation score: 0.065 | scaled lipid accumulation score (library stock concentration: 5.9 mM): ≤ 0

CC(COc1ccccc1)N(CCCl)Cc1ccccc1 (stereo not drawn) [Phenoxybenzamine]
scaled lipid accumulation score (library stock concentration: 16.5 mM): ≤ -0.012

CC(COc1ccccc1)N(CCCl)Cc1ccccc1 (stereo not drawn) [Dibenzyline]
scaled lipid accumulation score [1]: 0.174

CC(C)N(CCC(=O)c1ccc2ccccc2c1)Cc1ccccc1.Cl [listing 2 of 2 here]
scaled lipid accumulation score [1]: 1.1 (active)

CC(C)NCC(O)c1ccc2ccccc2c1 (stereo not drawn) [Pronethalol HCl]
scaled lipid accumulation score (library stock concentration: 8.7 mM): 0.224

CCCCCCCCCCCCCCCCOC[C@H](COP(=O)([O-])OCCCCCC[N+](C)(C)C)OC(C)=O [Hexanolamino PAF C-16]
scaled lipid accumulation score [3]: ≤ 0

Cc1ccc(-n2[nH]c(C)c(N=Nc3cccc(-c4cccc(C(=O)O)c4)c3O)c2=O)cc1C [Eltrombopag]
scaled lipid accumulation score [2]: 0.081 | scaled lipid accumulation score [1]: 0.077

COc1cccc2cc(-c3nc([C@H]4CC[C@H](C(=O)O)CC4)n4ncnc(N)c34)[nH]c12
scaled lipid accumulation score [4]: ≤ 0 | scaled lipid accumulation score [5]: 0.061 | scaled lipid accumulation score [6]: ≤ 0 | scaled lipid accumulation score [2]: 0.043 | scaled lipid accumulation score [1]: ≤ 0

C[C@H]1C[C@@H]2[C@H]([C@@H](O)C[C@@]3(C)[C@H]2CC[C@]3(O)C(=O)COC(=O)CCC(=O)O)[C@@]2(C)C=CC(=O)C=C12 [Methylprednisolone sodium succinate]
scaled lipid accumulation score (library stock concentration: 4 mM): 0.015

N#CSc1cc(SC#N)c(N)nc1N
scaled lipid accumulation score [2]: 0.46 | scaled lipid accumulation score [1]: 0.53

NC(Cn1ccc(=O)c(O)c1)C(=O)O (stereo not drawn) [Mimosine]
scaled lipid accumulation score: ≤ 0 | scaled lipid accumulation score [1]: ≤ 0

CCCCC[C@H](O)/C=C/[C@H]1CC[C@H](O)[C@@H]1CCCCCCC(=O)O [11-deoxy Prostaglandin F1.alpha.]
scaled lipid accumulation score [3]: ≤ 0

CCCCC(C)(C)[C@H](O)/C=C/[C@H]1CCC(=O)[C@@H]1C/C=C\CCCC(=O)O [11-deoxy-16,16-dimethyl Prostaglandin E2]
scaled lipid accumulation score [3]: 0.098

Cl.OCCN1CCN(CC/C=C2/c3ccccc3Sc3ccc(Cl)cc32)CC1 [Zuclopenthixol hydrochloride]
scaled lipid accumulation score: 0.995 (active)

CN1CCN(CC/C=C2/c3ccccc3Sc3ccc(S(=O)(=O)N(C)C)cc32)CC1 [Thiothixene]
scaled lipid accumulation score [1]: 0.435

CN1CCN(CC/C=C2\c3ccccc3Sc3ccc(S(=O)(=O)N(C)C)cc32)CC1 [Thiothixene]
scaled lipid accumulation score (library stock concentration: 4.5 mM): 0.856 (active)

Cl.Cl.OCCN1CCN(CC/C=C2/c3ccccc3Sc3ccc(C(F)(F)F)cc32)CC1 [cis-(Z)-Flupenthixol dihydrochloride]
scaled lipid accumulation score [1]: 1.01 (active)

CN1CCN(CC/C=C2/c3ccccc3Sc3ccc(S(=O)(=O)N(C)C)cc32)CC1
scaled lipid accumulation score [1]: 0.722

CN1CCN(CCCN2c3ccccc3Sc3ccc(S(=O)(=O)N(C)C)cc32)CC1 [Thioproperazine dimesylate]
scaled lipid accumulation score: 0.733

CCCCC[C@H](O)C/C=C1/C(=O)C=C[C@@H]1C/C=C\CCCC(=O)O [D12-Prostaglandin J2]
scaled lipid accumulation score [3]: ≤ -0.021

CC(=N)NCc1cccc(CN)c1 [1400W dihydrochloride]
scaled lipid accumulation score [1]: ≤ -0.006

Cc1oc(S(=O)(=O)N2CCCCC2)cc1NC(=O)Nc1ccccc1
scaled lipid accumulation score [3]: ≤ 0

Cc1cc(/N=N/c2cc(S(=O)(=O)O)c(C)cc2C)c(N)cc1O [Ischemin]
scaled lipid accumulation score [4]: ≤ 0 | scaled lipid accumulation score [5]: ≤ 0 | scaled lipid accumulation score [6]: ≤ 0 | scaled lipid accumulation score [1]: ≤ 0

COC(=O)CC(NC(=O)C(C)NC(=O)C(NC(=O)OCc1ccccc1)C(C)C)C(=O)CF (stereo not drawn)
scaled lipid accumulation score [2]: ≤ 0 | scaled lipid accumulation score [1]: 0.101

Cc1cc(C)c(S(=O)(=O)Nc2ccccc2C(F)(F)F)c(C)c1
scaled lipid accumulation score [1]: 0.002

CC/C=C\C/C=C\C/C=C\C/C=C\C/C=C\CCCC(=O)O [Eicosapentaenoic acid (20:5 n-3)]
scaled lipid accumulation score [3]: 0.009

CC/C=C\C/C=C\C/C=C\C/C=C\C/C=C\CCCC(=O)O [Eicosapentaenoic Acid]
scaled lipid accumulation score [3]: 0.001
